In the library only some 5.2% were active in any assay of this set; here they are far more common.
PostGolgi ctrl: growth inhibition of yeast control strain, primary screen, counter-screen for post-Golgi transport modulator project | efflux-deficient yeast background strain, growth absorbance A615, 16 h | inhibition, % at 10 µM | 5% of 98,000 active | AID 738, 2007
EphB4 antag: EphB4-ephrin-B2 interaction antagonists, primary screen, biochemical, TNYL-RAW peptide probe, fluorescence polarization; AID 720, 2007; inhibition, % at 7 µM; 0.15% of 97,000 active; EphB4 LBD / TNYL-RAW-Alexa532 peptide; Ephrin type-B receptor 4 (Homo sapiens), P54760;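 active means inhibition above the screen-wide mean inhibition plus 3 SD, cut at about 15% in these data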
Target sequence (P54760 whole entry, looked up, the tested form may be a part): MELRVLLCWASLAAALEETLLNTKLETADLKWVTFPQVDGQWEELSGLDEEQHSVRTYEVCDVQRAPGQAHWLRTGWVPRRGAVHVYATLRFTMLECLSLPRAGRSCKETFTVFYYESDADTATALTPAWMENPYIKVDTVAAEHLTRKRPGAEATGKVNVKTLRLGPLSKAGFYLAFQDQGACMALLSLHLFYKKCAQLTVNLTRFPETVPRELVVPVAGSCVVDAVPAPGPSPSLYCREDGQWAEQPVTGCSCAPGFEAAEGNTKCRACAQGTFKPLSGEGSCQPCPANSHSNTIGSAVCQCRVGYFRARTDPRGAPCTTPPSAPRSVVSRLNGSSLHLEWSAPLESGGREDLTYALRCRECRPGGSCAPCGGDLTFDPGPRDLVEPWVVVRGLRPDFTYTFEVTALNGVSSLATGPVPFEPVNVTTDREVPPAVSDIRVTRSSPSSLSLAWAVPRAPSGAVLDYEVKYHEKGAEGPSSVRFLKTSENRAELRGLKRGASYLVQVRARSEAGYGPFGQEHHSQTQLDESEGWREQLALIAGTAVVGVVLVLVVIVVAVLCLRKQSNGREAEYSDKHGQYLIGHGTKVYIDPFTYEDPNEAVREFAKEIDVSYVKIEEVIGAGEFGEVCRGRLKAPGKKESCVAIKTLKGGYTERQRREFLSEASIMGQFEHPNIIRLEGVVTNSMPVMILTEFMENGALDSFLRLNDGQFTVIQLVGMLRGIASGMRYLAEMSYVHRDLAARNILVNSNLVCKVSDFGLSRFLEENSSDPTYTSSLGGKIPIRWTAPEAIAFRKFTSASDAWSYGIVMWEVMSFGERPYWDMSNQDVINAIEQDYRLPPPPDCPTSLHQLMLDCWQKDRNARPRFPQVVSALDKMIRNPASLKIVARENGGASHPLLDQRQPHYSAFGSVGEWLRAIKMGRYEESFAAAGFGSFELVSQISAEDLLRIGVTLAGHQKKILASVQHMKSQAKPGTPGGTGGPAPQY
Calb biofilm kill: clotrimazole potentiators killing Candida biofilms, primary screen, with clotrimazole, Alamar Blue | AID 834, 2007 | 0.14% of 85,000 active | inhibition, % at 6 µM | C. albicans biofilm + clotrimazole;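 active means inhibition above 20%; inactive means inhibition below 20%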;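 further: preformed 24 hr biofilms exposed to compound for 48 hr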
PostGolgi yeast: phenotypic screen on post-Golgi transport, primary screen | inhibition, % at 10 µM | 0.9% of 98,000 active | post-Golgi transport phenotypic cell assay;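 further: yeast cells grown in 1536-well plates; yeast grown about 18 h at 30C before absorbance read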
A number is an active result. Unless noted, no stated cut-off is given here; in the data, active means inhibition above about 30%; inactive means the rest.

COc1cc(C=O)c(Br)cc1OCc1ccc(C)cc1 was read as PostGolgi ctrl 48, EphB4 antag inactive and PostGolgi yeast inactive.
For O/N=C/c1cc(Br)ccc1OCc1ccccc1F the results were EphB4 antag inactive.
For N#Cc1c2n(c3c(=O)n(Cc4ccccc4)cnc13)CCCC2 the results were PostGolgi ctrl inactive, EphB4 antag inactive, Calb biofilm kill inactive and PostGolgi yeast inactive.
Screening COc1ccc(CNc2oc(Cc3cccc4ccccc34)nc2C#N)cc1 returned PostGolgi ctrl 34.9, EphB4 antag inactive, Calb biofilm kill inactive and PostGolgi yeast inactive.
CC(C)OC(=O)c1cccnc1SCC(=O)N(C)c1ccccc1 was read as PostGolgi ctrl inactive, EphB4 antag inactive, Calb biofilm kill inactive and PostGolgi yeast inactive.
For CCOC(=O)c1sc2ncnc(N3CCN(C(=O)OCC)CC3)c2c1C the results were PostGolgi ctrl 36.5, Calb biofilm kill inactive and PostGolgi yeast inactive.
For CCCCNc1nc(-c2ccccc2)cc(C(F)(F)F)c1C(N)=O the results were EphB4 antag inactive and Calb biofilm kill inactive.
Screening CCOc1ccc(-c2nc(CSc3nncs3)cs2)cc1OC returned PostGolgi ctrl inactive, EphB4 antag inactive, Calb biofilm kill inactive and PostGolgi yeast inactive.
For NC(N)=N/N=C/c1ccc(OCc2ccccc2)cc1 the results were PostGolgi ctrl inactive, EphB4 antag inactive and PostGolgi yeast inactive.
`CCn1c(N2CCC(Cc3ccccc3)CC2)nc2c1c(=O)[nH]c(=O)n2C` gave PostGolgi ctrl 37, EphB4 antag inactive, Calb biofilm kill inactive and PostGolgi yeast inactive.
COCCCNC(=O)c1cc2c(=O)n(C)c3ccccc3c2n1C was read as PostGolgi ctrl 38.8, EphB4 antag inactive, Calb biofilm kill inactive and PostGolgi yeast inactive.
`O=C(c1noc2c1CCc1ccccc1-2)N1CCc2ccccc2C1` gave PostGolgi ctrl 33, Calb biofilm kill inactive and PostGolgi yeast inactive.
For Cc1cc(N2CCN(C(=O)c3ccco3)CC2)n2nc(C)c(-c3ccccc3)c2n1 the results were PostGolgi ctrl 97.9, EphB4 antag inactive, Calb biofilm kill inactive and PostGolgi yeast 30.9.
For CC(C)c1ccc(OCc2nc(-c3ccccn3)no2)c(Br)c1 the results were PostGolgi ctrl 38, EphB4 antag inactive, Calb biofilm kill inactive and PostGolgi yeast inactive.
Screening CCOc1ccc2c(c1)c(C(C)=O)c(C)n2-c1ccccc1 returned PostGolgi ctrl 41.1, EphB4 antag inactive, Calb biofilm kill inactive and PostGolgi yeast inactive.
Clc1ccc(OCc2nc(-c3ccncc3)no2)c(Br)c1 was read as PostGolgi ctrl 79, Calb biofilm kill inactive and PostGolgi yeast 46.
For C/C(=N\NC(=O)CSCc1ccc(Cl)cc1)c1ccc2c(c1)OCCO2 the results were PostGolgi ctrl 31.4, EphB4 antag inactive and PostGolgi yeast inactive.
`Cc1nc2cc(-c3cccc(Cl)c3)nn2c(N2CCN(C(=O)c3ccco3)CC2)c1C` gave Calb biofilm kill inactive.
For CCOc1ccc(OCC)c(NC(=O)Nc2ccc3c(c2)N(C)C(=O)CS3)c1 the results were PostGolgi ctrl inactive, EphB4 antag inactive, Calb biofilm kill inactive and PostGolgi yeast inactive.
CCN(CC)CCNC(=O)C1c2ccccc2C(=O)N(CCOC)C1c1ccc(F)cc1 (stereo not drawn) was read as PostGolgi ctrl inactive, EphB4 antag inactive, Calb biofilm kill inactive and PostGolgi yeast inactive.
Screening CCOC(=O)Cn1nc(-c2ccc(F)cc2)oc1=O returned PostGolgi ctrl inactive, EphB4 antag inactive, Calb biofilm kill inactive and PostGolgi yeast inactive.
COc1cc(-c2nnc3sc(-c4ccncc4)nn23)cc(OC)c1OC was read as Calb biofilm kill inactive.
For CC1CCCCN1C(=O)CSc1nc(N)cc(=O)[nH]1 (stereo not drawn) the results were PostGolgi ctrl 30.0, EphB4 antag inactive and PostGolgi yeast inactive.
Screening COc1ccc(CN2C(=O)c3ccccc3C(/C=N\OCc3ccc(C)cc3)C2=O)cc1 (stereo not drawn) returned PostGolgi ctrl inactive, EphB4 antag inactive and PostGolgi yeast inactive.
Screening CC1(C)Cc2c(c(N3CCOCC3)nc3sc4c(NCc5ccccc5)nnnc4c23)CS1 returned PostGolgi ctrl inactive, EphB4 antag inactive, Calb biofilm kill inactive and PostGolgi yeast inactive.
Screening COc1ccc(C(=O)OCn2nnc3ccccc3c2=O)cc1OC returned PostGolgi ctrl inactive, EphB4 antag inactive and PostGolgi yeast inactive.
Screening CC1CCc2c(sc(NS(=O)(=O)c3ccccc3)c2C(=O)OC(C)C)C1 (stereo not drawn) returned EphB4 antag inactive and Calb biofilm kill inactive.
CCOC(=O)c1sc(C)c2c1NC(C)(c1cccs1)NC2=O (stereo not drawn) was read as PostGolgi ctrl inactive, EphB4 antag inactive, Calb biofilm kill inactive and PostGolgi yeast inactive.
COc1ccc(CNC(=O)CN(Cc2ccc(Cl)cc2)S(=O)(=O)c2ccccc2)cc1 was read as PostGolgi ctrl 39, EphB4 antag inactive, Calb biofilm kill inactive and PostGolgi yeast inactive.
OC(CN1c2ccccc2Sc2ccccc21)Cn1nnc2ccccc21 (stereo not drawn) was read as PostGolgi ctrl 47, EphB4 antag inactive, Calb biofilm kill inactive and PostGolgi yeast inactive.
CC(=O)N(CN1C(=O)c2ccc([N+](=O)[O-])cc2C1=O)c1ccc(F)cc1 was read as PostGolgi ctrl inactive, EphB4 antag inactive and PostGolgi yeast inactive.
`COCCNC(=O)c1cc2c(=O)n(C)c3ccccc3c2n1C` gave PostGolgi ctrl inactive, EphB4 antag inactive, Calb biofilm kill inactive and PostGolgi yeast inactive.
COc1ccc(N(CC(=O)NCc2cccs2)S(=O)(=O)c2cccnc2)cc1 was read as PostGolgi ctrl 30, EphB4 antag inactive, Calb biofilm kill inactive and PostGolgi yeast inactive.
Cc1cccc(OCCn2c(CCCO)nc3ccccc32)c1 was read as PostGolgi ctrl 30, EphB4 antag inactive and PostGolgi yeast inactive.
Screening Cn1c(=O)n(CCCOc2ccc(Br)cc2)c2ccccc21 returned PostGolgi ctrl 39, EphB4 antag inactive, Calb biofilm kill inactive and PostGolgi yeast inactive.
Clc1ccc(Cn2cc(/C=N/n3cnnc3)c3ccccc32)c(Cl)c1 was read as PostGolgi ctrl 32, EphB4 antag inactive, Calb biofilm kill inactive and PostGolgi yeast inactive.
Screening CC(C)/C=C1\CCCCC1N(C)C(=O)NC(C)C (stereo not drawn) returned PostGolgi ctrl inactive, EphB4 antag inactive, Calb biofilm kill inactive and PostGolgi yeast inactive.
`COCCNC(=O)C(C)OC(=O)c1cc2occc2n1C` (stereo not drawn) gave PostGolgi ctrl inactive, EphB4 antag inactive, Calb biofilm kill inactive and PostGolgi yeast inactive.
Screening O=C(Nc1ccc(SC(F)F)cc1)c1ccc2nccnc2c1 returned PostGolgi ctrl 31, EphB4 antag inactive, Calb biofilm kill inactive and PostGolgi yeast inactive.
`Cc1cccc(C)c1-n1nnnc1C1(Nc2ccccc2)CCCCC1` gave PostGolgi ctrl 44.4, EphB4 antag inactive and PostGolgi yeast inactive.

From PubChem BioAssay
